From PubChem
Nrf2 block: Nrf2 qHTS screen for inhibitors; A549 ARE-Fluc reporter, luciferase luminescence, 18-24 h; Potency, µM (highest dose often 46 µM), inactives show at the top dose activity change, negative = inhibition, usual class: inhibitors; 360,000 tested, 2.1% active; further: on the % scale 0 is the no-effect control and ±100 the full control effect; nearly all actives have a fitted effect of over 60% in size
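Nrf2 activity is the BugLite luminescence, read 15 min after reagent at room temperature, following CellTiter-Fluor cytotoxicity readout (30 min, 37C). Compound titrations were applied for 18-24 h to 5000 A549 ARE_Fluc cells/well in 5% FBS OPTI-MEM.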
Nrf2 ARE act: qHTS of Nrf2 Activators; Potency, µM (highest dose often 46.1 µM), inactives show top-dose activation, actives largely listed as activators; AREc32 ARE-luciferase reporter (MCF7-derived line), luminescence, 24 h; 410,000 tested, 0.31% active; AID 624171, 2012; further: % of control where 0% means no effect; nearly all actives have a fitted effect of over 65% in size
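For detection, Steady-Glo was added and plates sat 30 min at RT; before that, AREc32_Fluc cells grown overnight in OPTI-MEM/5% FBS had been treated with 23 nL compound for 24 hr at 37 deg C.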
ELG1 DNA repair: qHTS screen for small molecules that inhibit ELG1-dependent DNA repair in human embryonic kidney (HEK293T) cells expressing luciferase-tagged ELG1; HEK293T ELG1-luciferase reporter, luminescence, 16 h; DNA damage induced by 5-fluorouridine; Potency, µM (doses to about 46.1 µM), for the others: top-dose activity change, negative = inhibition, actives largely listed as inhibitors; 330,000 tested, 2.3% active; further: on the % scale 0 is the no-effect control and ±100 the full control effect; nearly all actives have a fitted effect of over 55% in size
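DMSO vehicle served as the neutral condition. Each well held 2,000 cells given 5-fluorouridine plus compound; after 16 hr at 37 °C/5% CO2, ONE-Glo was added and luciferase measured 30 min later.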
A549 tox: Nrf2 qHTS screen for inhibitors: counterscreen for cytotoxicity. Potency, µM (titrated, usually from 46 µM), inactives show at the top dose activity change, negative = cytotoxicity, most hits filed as inhibitors. AID 504648, 2011. A549 ARE-Fluc cells, CellTiter-Fluor viability, 18-24 h. 390,000 tested, 0.16% active; further: on the % scale 0 is the no-effect control and ±100 the full control effect
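Cytotoxicity counterscreen: CellTiter-Fluor fluorescence was measured in A549 ARE_Fluc cells after 18-24 h of compound exposure in a concentration series. The subsequent BugLite luminescent read reports ARE-luciferase activity.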
IDH1 R132H inh: qHTS for Inhibitors of mutant isocitrate dehydrogenase 1 (IDH1): qHTS. IDH1-R132H enzyme, NADPH consumption, diaphorase/resazurin fluorescence. 390,000 tested, 0.093% active. Isocitrate dehydrogenase [NADP] cytoplasmic (Homo sapiens), O75874. Potency, µM (top dose mostly 76.6 µM), inactives show at the highest dose activity change, negative = inhibition, most hits filed as inhibitors. AID 602179, 2012; further: on the % scale 0 is the no-effect control and ±100 the full control effect; nearly all actives have a fitted effect of over 65% in size
Target sequence (O75874 whole entry R132H, stated change not applied): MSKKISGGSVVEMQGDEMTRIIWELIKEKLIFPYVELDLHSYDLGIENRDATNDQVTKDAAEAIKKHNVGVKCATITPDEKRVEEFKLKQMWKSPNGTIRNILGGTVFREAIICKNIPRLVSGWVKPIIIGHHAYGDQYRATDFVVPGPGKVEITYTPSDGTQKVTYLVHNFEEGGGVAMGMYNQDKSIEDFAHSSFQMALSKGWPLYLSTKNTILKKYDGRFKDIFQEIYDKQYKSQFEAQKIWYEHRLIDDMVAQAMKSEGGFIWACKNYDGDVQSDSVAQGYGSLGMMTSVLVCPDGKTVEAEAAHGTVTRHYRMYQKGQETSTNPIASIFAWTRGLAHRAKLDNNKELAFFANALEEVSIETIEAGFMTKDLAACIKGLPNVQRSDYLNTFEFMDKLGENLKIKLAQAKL
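IDH1-R132H (0.5 ug/mL dispensed) in pH 7.5 Tris buffer was preincubated 30 min with compound, then given a substrate mix of 0.016 mM NADPH and 2 mM alpha-KG for 80 min at room temperature; remaining NADPH was read by diaphorase/resazurin fluorescence.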
Numbers without * were called inactive; ? = inconclusive; / = not tested or not shown; [ ] = another dose, or the depositor's remark. A selection: hits, their analogues and other compounds. The true share with any hit is near 3.8%. The call rests on the fitted dose curve; in most records, active means well fitted curve in the direction sought with a large enough effect; inconclusive means small, poorly fitted or top-dose-only effect, or another doubt; inactive means no such curve, though single readings can be large; an effect the other way counts as inactive or inconclusive. Potency means the concentration at half of the fitted maximal effect.

SMILES	Nrf2 block	Nrf2 ARE act	ELG1 DNA repair	A549 tox	IDH1 R132H inh
CCCCC(=O)Nc1ccc(C(=O)Nc2ccc(OC)cc2[N+](=O)[O-])cc1	21µM*	-1%	3%	?	1%
Cc1cc2cc(CCNC(=O)c3c(-c4ccccc4Cl)noc3C)c(=O)[nH]c2cc1C	/	/	13µM*	/	/
Cc1ccc(-c2nc(NCCCO)c3ccccc3n2)cc1	6%	4%	?	-5%	4%
COc1ccc(CCNC(=S)NC(=O)c2ccccc2)cc1OC	/	0%	0%	-3%	4%
COc1cccc(C2c3c(ncn(-c4ccncc4)c3=N)Oc3ccc4ccccc4c32)c1 (stereo not drawn)	16%	/	/	-8%	/
O=C(c1ccc2nsnc2c1)N1CCN(c2ccc([N+](=O)[O-])cc2)CC1	23µM*	5%	16µM*	-7%	8%
COc1ccc(CCNC(=O)Cc2c(C)c3ccc(O)c(C)c3oc2=O)cc1OC	-3%	3%	/	-7%	-5%
COc1cc(OC)c(N(C)S(=O)(=O)c2cccc(C(=O)OCC(=O)N3CCOCC3)c2)cc1Cl	?	0%	?	0%	1%
O=C1NC(=S)S/C1=C/c1ccc(N2CCOCC2)o1	19%	?	?	21µM*	?
Cc1nn(-c2ccccc2)c(N2CCCC2)c1/C=N/NC(=O)c1cc(-c2cccs2)nc2ccccc12	-7%	0%	15µM*	-12%	-1%
CC(C)N(C(=O)[C@H]1C[C@H](CC(=O)NCC23CC4CC(CC(C4)C2)C3)C(=O)N2CCc3c([nH]c4cc(CCC(=O)N(C)C)ccc34)[C@]12C)C(C)C	21µM*	-1%	?	?	-23%
Cc1sc(-n2c(C)cc(/C=C3\SC(=S)NC3=O)c2C)c(C#N)c1C	?	9%	28%	21µM*	-19%
CC(C)OCCCN1C(=O)c2[nH]nc(-c3ccccc3O)c2C1c1ccc(OCc2ccccc2)cc1 (stereo not drawn)	?	-3%	/	?	-5%
CCn1c(SCC(=O)Nc2ccc(OCc3ccccc3)cc2)nnc1-c1ccco1	15µM*	1%	?	?	2%
CC(C)NS(=O)(=O)c1ccc2nc(NC(=O)c3cncc(Br)c3)sc2c1	/	5%	/	-14%	-1%
CCN(C(=O)CSc1nc2ccccc2c2nc(CCn3c(C)nc4ccccc43)nn12)c1cccc(C)c1	/	3%	/	1%	8%
COc1ccccc1C(=O)Nc1ccc(S(=O)(=O)N2CCC(C)CC2)cc1	23µM*	0%	?	-17%	-4%
CCCCCCCCn1ccc(=N)cc1	-23%	-2%	0.73µM*	0%	5%
COc1ccc(C(=O)NC(=S)Nc2ccc(N3CCOCC3)c(Cl)c2)cc1[N+](=O)[O-]	6%	4%	13µM*	-4%	6%
O=C(NCC(c1cccnc1)N1CCN(c2ccccc2F)CC1)c1cccc(Cl)c1 (stereo not drawn)	21µM*	4%	?	-17%	1%
CC(=O)c1cccc(NC(=O)Nc2ccc(C(=O)N3CCCC3)cc2)c1	?	-1%	6.5µM*	1%[1.84 µM]	1%
COc1cc(OC)c(NS(=O)(=O)c2cc(-c3cnc(C)o3)ccc2OC)cc1Cl	/	5%	/	-7%	17%
CC1Cc2ccccc2N1C(=O)COC(=O)c1c2c(nc3ccccc13)CCCCC2 (stereo not drawn)	?	3%	13µM*	-18%	1%
O=C(Nc1nc(-c2cccs2)c(C(=O)C(F)(F)F)s1)c1ccccc1	21µM*	0%	-12%	-19%	3%
CCOC(=O)c1ccc(NC(=O)C2=C(C)C(=O)OC23CCN(C(C)C)CC3)cc1	15%	3%	/	-3%	-1%
O=C(Nc1ccc(Cl)cc1)N1CCC(c2nc(-c3cccs3)no2)CC1	?	6%	?	?	4%
